# Columns and labels:
# ETS1 [1] = biological target: T1, ETS1 (UniProt P14921); assay: ETS1 binding intensity (PBM fluorescence), ETS1 alone (arbitrary fluorescence units); higher = stronger binding; conditions: ETS1 concentration 1 nM; RUNX1 concentration 0 nM
# T1 sequence: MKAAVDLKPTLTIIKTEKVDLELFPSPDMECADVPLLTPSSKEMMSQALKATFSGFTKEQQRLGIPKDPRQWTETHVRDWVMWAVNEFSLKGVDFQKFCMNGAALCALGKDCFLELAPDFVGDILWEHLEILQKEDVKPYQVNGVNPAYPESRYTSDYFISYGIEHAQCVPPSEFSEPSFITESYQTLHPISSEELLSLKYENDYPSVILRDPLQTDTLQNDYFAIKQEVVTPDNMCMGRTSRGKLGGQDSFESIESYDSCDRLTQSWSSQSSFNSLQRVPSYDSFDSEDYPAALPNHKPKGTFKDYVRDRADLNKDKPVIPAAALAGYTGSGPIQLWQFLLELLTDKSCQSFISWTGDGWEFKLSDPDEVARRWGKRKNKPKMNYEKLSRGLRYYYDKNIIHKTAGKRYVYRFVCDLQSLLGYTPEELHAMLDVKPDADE
# RUNX1 [2] = biological target: RUNX1 (UniProt Q01196); assay: RUNX1 binding intensity (PBM fluorescence), RUNX1 alone (arbitrary fluorescence units); higher = stronger binding; conditions: RUNX1 concentration 2 nM; ETS1 concentration 0 nM
# Method: (§1)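 Cooperative gcPBM on 36-bp genomic probes with neighbouring ETS1 and RUNX1 sites. Recombinant human RUNX1 (2 nM) was incubated alone or with ETS1 (25 nM) and detected with anti-RUNX1 antibody plus Alexa488 secondary. Values are medians over 4 replicate spots; the RUNX1+ETS1 data were normalised to the RUNX1-only data. The probes sit in constant array flanks that are not printed.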
# ETS1 [3] = biological target: T1, ETS1; assay: ETS1 binding intensity (PBM fluorescence) in presence of RUNX1, normalised to ETS1-only experiment (arbitrary fluorescence units); higher = stronger binding; conditions: ETS1 concentration 1 nM; RUNX1 concentration 25 nM
# RUNX1 [4] = biological target: RUNX1 (UniProt Q01196); assay: RUNX1 binding intensity (PBM fluorescence) in presence of ETS1, normalised to RUNX1-only experiment (arbitrary fluorescence units); higher = stronger binding; conditions: RUNX1 concentration 2 nM; ETS1 concentration 25 nM
# Method: as §1
# 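For RUNX1 binding intensity (PBM fluorescence) in presence of ETS1, normalised to RUNX1-only experiment in this document: Full-length recombinant human ETS1 or RUNX1 bound to double-stranded 36-bp genomic probes on microarrays, detected by protein-specific primary antibody and Alexa488 secondary, spot fluorescence as median of four replicate spots.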
# 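For RUNX1 binding intensity (PBM fluorescence), RUNX1 alone in this document: Full-length recombinant human RUNX1 bound to double-stranded 36-bp genomic probes on a high-density microarray, scored as Alexa488 fluorescence per spot via anti-RUNX1 antibody, median of four replicate spots.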
# Sequence of RUNX1 (Q01196 whole entry): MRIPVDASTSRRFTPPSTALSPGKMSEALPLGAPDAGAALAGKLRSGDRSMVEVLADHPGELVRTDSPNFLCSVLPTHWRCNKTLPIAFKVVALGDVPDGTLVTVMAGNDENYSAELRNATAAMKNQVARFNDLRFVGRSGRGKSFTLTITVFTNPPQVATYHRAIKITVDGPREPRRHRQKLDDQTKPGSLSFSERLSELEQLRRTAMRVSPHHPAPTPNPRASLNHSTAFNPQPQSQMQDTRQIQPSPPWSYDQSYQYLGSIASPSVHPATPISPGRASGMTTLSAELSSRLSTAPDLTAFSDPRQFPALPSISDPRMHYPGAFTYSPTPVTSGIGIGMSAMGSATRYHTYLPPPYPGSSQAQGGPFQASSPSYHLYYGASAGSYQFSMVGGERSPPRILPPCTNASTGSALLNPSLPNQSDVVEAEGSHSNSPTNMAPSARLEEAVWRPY
Sequence,ETS1 binding intensity (ETS1 [1]),RUNX1 binding intensity (RUNX1 [2]),ETS1 binding intensity (ETS1 [3]),RUNX1 binding intensity (RUNX1 [4])
TGGAGAGCACAGGAAGTGGCCCACAGCCCAGGCCAA,5790,766,6890,1280
CCGGGACAGGAAGAGGCTGGGGACCGCGGCGAAGGT,1440,710,1550,1030
ACCTCATCCTGCTGTTCTTGTGTGTGGTTGAGCAGT,453,944,432,1340
TGACTTCCGGTCCGTAGTGGGGCCTGCGGTGGGAGT,3690,801,10700,3180
TTTGCTGCAGAAGGATGTGGTTTATTCAGGTTTGAC,676,932,3620,1270
GAGAAAAGAGACTGAGGATGTGGTTTGGGGTGTGGG,661,844,6260,1050
GTTTCTCTGGCCAGGAAATTGAGGTTTCTGTTAGTC,2010,851,3260,1660
AGGCCCCGCCCCTTCCGCCCACAGAGCCCGCCACTT,779,1100,1000,1730
TCCTCCCACGGGAAGTGCCGTAGGACCGCAGCCCGA,870,812,1170,1020
TGTCGGGCGGATGTGTACCGGCGGTAATATAGTAAG,2300,753,2270,1220
TTGGAGGCGGAAACAGGCACCGAAAGCGGTGGAAGT,2150,717,2120,854
CAGAACGGTCCCCGGAACACTGCGGTTCCCGCCTGG,357,1040,895,889
AGGTTCTCCAGAGGAGGAAGTGGTTTGCTGCAGGCT,2450,755,4400,971
GGAGCATCCCGGAAGTCGTCACTGCGGCCGCTCCCG,6420,690,8070,1770
AGGGACTTCCGGTGACCAGAGCACTAGCGCCGCAAA,2160,768,1990,2070
GAAAACTAAGCAGGATGTGGTCTCGGCTGGAGCCTG,2730,657,5380,2020
CCCTACTCAGGAGGATGTGGTTGGAGAACCCGCTGA,815,755,2260,1300
GTTCTCCTTCCTGTGCCGAGTGTGGTTTGCTATCAA,580,1250,622,2400
AGTGGAGTAGGAACCGGAAAACCACAATAAGTCCCA,2170,1470,12400,3630
ACTTACAAAGGAAGTGACAGAACCACAGAAAAGACC,1230,732,2660,1240

Sequence,ETS1 binding intensity (ETS1 [1]),RUNX1 binding intensity (RUNX1 [2]),ETS1 binding intensity (ETS1 [3]),RUNX1 binding intensity (RUNX1 [4])
ACCAGCCCAGGAAGCATCTGCGGTTCAAGTGGCCAC,452,1130,1470,1750
TTCAGGAAATGCAAACGGCTGCAGAGACCGCAGAGG,499,793,2490,1090
GGAACAGGAAGCGGCAGAAATAGCAGCCACCGCGGC,960,819,1540,1310
AAGAGGAAATAAATACCAGAGTGAACCCACAAACCT,441,892,943,903
GCACTACATTTCCCAGCTTTCCTCGCGGTAAAGAGA,456,1270,429,1270
TCCCGGCGTTCTTCCGCTGGCTCAGCCGCAAGTACC,573,818,822,1170
ATCAGTCAACTTCCCCCACTCCCTCCCACAAAGAAA,1010,1400,979,1300
AGAGTCTTTTTTCCTGAGCGTTTGCGGTTTTGACTT,430,10500,1690,19500
TCCAGGATGTGGGATGCCGTGCTGTACCGCATGTCA,498,652,1030,1160
AGAAGGAACTACACAGGAAACCCACTGCCTCGATGG,2430,691,1640,865
GACTGGACAACTTCCTGGTGGAAAACCGCGACTCTT,637,1050,2930,2340
GCAGTGCAGGAAGTGCTTTGTGTGGTACAATCCCAA,1920,759,2110,1030
TTTCCACTTCCTGTTCTACTTGTGGCTACTGACTCA,2530,1100,2890,3380
TGGGGCTAGGCTTCCGGGGCTCTGCGGTCCTCGGCC,481,662,623,1180
TACCTACATCCTGCCACCACCCGAGGGGACCGCAAG,496,1050,974,2810
CCGGGCTGCGGAAGGCGGGAATTCTGCGGTTCGCGG,405,1230,1990,1720
TCTGTTCTTCCTTTTCCTGTGCGGTGTGCCCCAAAC,628,1530,722,2810
ACCAACCGGAAGTGATCGTGTTGTGGCCGAAGGAGG,16100,785,18100,1590
CCCTTCCGCGTGGGTTGCACCTGCTAACCACAGAGC,329,1090,866,1600

# Source: the supplement of paper PMC10681739
